# Measurements as given in PubChem BioAssay (NCI).
# The panel holds about 79,000 compounds, 15% with a hit somewhere; the sample as a whole holds those more often. Unmarked numbers belong to inactive results. Calls of active or inactive are those of the source. Rule as the data show it: active = growth inhibition above about 70%; inactive = the rest.
# Tests used:
# [1] = NCI Yeast Anticancer Drug Screen. Data for the rad50EPP+ strain (AID 151);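 also: 0% = growth of vehicle-treated control cultures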; conditions: S. cerevisiae rad50 mutant strain, active compounds read high
# Method in brief: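 In this screen, rad50EPP+ yeast were exposed to compounds. Growth inhibition was scored against vehicle-treated controls.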
# [2] = NCI Yeast Anticancer Drug Screen. Data for the mgt1 strain (AID 153); conditions: S. cerevisiae mgt1 mutant growth inhibition, active compounds read high
# Method in brief: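 mgt1 strain exposed; growth vs vehicle control recorded as inhibition.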
# [3] = NCI Yeast Anticancer Drug Screen. Data for the rad50 strain (AID 155);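 also: 0% = growth of vehicle-only cultures of the same strain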; conditions: S. cerevisiae rad50 strain growth inhibition, active compounds read high
# Method in brief: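 Compounds were tested on a yeast strain with an engineered DNA damage repair alteration; the reported value is growth inhibition normalised to vehicle treatment.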
# [4] = NCI Yeast Anticancer Drug Screen. Data for the mec2-1 strain (AID 157); conditions: S. cerevisiae mec2-1 strain, active compounds read high
# Method in brief: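 Vehicle-treated cultures served as reference for growth inhibition of compound-exposed mec2-1 yeast.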
# [5] = NCI Yeast Anticancer Drug Screen. Data for the rad14 strain (AID 159);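 also: 0% = growth of vehicle-treated control cultures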; conditions: S. cerevisiae rad14 strain growth inhibition, active compounds read high
# Method in brief: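 Compound-treated yeast with a defined DNA-repair lesion; growth inhibition normalised to vehicle-treated cultures.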
# [6] = NCI Yeast Anticancer Drug Screen. Data for the sgs1 mgt1 strain (AID 161);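 also: 0% = growth of cultures given vehicle only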; conditions: S. cerevisiae sgs1 mgt1 strain, active compounds read high
# Method in brief: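 Test agents were incubated with a DNA-repair-mutant yeast strain. Growth was then read and compared against vehicle-treated controls.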
# [7] = NCI Yeast Anticancer Drug Screen. Data for the CLN2oe strain (AID 163);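 also: 0% = growth of vehicle-only control cultures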; conditions: S. cerevisiae CLN2oe strain, active compounds read high
# Method in brief: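 Inhibition relative to vehicle-treated yeast is reported. Cells: strain with genetic alteration in cell-cycle control, grown with compound.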
# [8] = NCI Yeast Anticancer Drug Screen. Data for the cln2 rad14 strain (AID 165);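 also: 0% = growth equal to vehicle treated cultures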; conditions: S. cerevisiae cln2 rad14 strain, active compounds read high
# Method in brief: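 Each compound was tested on cln2 rad14 yeast. Inhibition of growth was calculated against vehicle-exposed controls.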
# [9] = NCI Yeast Anticancer Drug Screen. Data for the bub3 strain (AID 167); conditions: S. cerevisiae bub3 mutant strain, active compounds read high
# Method in brief: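 Growth of a checkpoint-deficient yeast mutant is measured after compound exposure. Values represent inhibition relative to vehicle.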
# [10] = NCI Yeast Anticancer Drug Screen. Data for the wt2 strain (AID 169);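 also: 0% = growth of vehicle-treated yeast cultures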; conditions: S. cerevisiae wt2 strain growth inhibition, active compounds read high
# Method in brief: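 Inhibition of yeast growth was determined after compound treatment, normalised to controls receiving only vehicle.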
# [11] = NCI Yeast Anticancer Drug Screen. Data for the mlh1 strain (AID 171);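 also: 0% = growth of vehicle-treated control cultures of the same strain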; conditions: S. cerevisiae mlh1 strain growth inhibition, active compounds read high
# Method in brief: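 Vehicle-normalised growth inhibition of a repair- or checkpoint-altered yeast strain following compound treatment.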
# [12] = NCI Yeast Anticancer Drug Screen. Data for the sgs1 strain (AID 173);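 also: 0% = growth of vehicle-only control cultures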; conditions: S. cerevisiae sgs1 mutant, active compounds read high
# Method in brief: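 Screen format: yeast with repair or checkpoint alterations, compound exposure, growth read relative to vehicle.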
# [13] = NCI Yeast Anticancer Drug Screen. Data for the mlh1 rad18 strain (AID 175); conditions: S. cerevisiae mlh1 rad18 strain growth inhibition, active compounds read high
# Method in brief: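 Vehicle-treated cultures served as the reference for growth inhibition in a yeast strain carrying DNA damage repair alterations exposed to each compound.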
# [14] = NCI Yeast Anticancer Drug Screen. Data for the rad18 strain (AID 177); conditions: S. cerevisiae rad18 mutant growth inhibition, active compounds read high
# Method in brief: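 Test articles were incubated with altered yeast defective in DNA damage repair. Results are given as inhibition of growth versus vehicle.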
# [15] = at 5.0 µM (retest, dose inferred, filed as 0.5)
# [16] = at 50.0 µM (retest, dose inferred, filed as 5.0)
compound,measurement,setting,value
COc1ccc2cc(CN3CCC(C4CCN(Cc5ccc6cc(OC)ccc6c5)CC4)CC3)ccc2c1,growth inhibition,[1]; at 1.2 µM,-17%
same,growth inhibition,[1]; at 3.7 µM,-14%
same,growth inhibition,[1]; at 11.0 µM,-12%
same,growth inhibition,[1]; at 33.0 µM,-2%
same,growth inhibition,[1]; at 100.0 µM,98% (active)
same,growth inhibition,[2]; at 1.2 µM,-9%
same,growth inhibition,[2]; at 3.7 µM,-5%
same,growth inhibition,[2]; at 11.0 µM,0%
same,growth inhibition,[2]; at 33.0 µM,4%
same,growth inhibition,[2]; at 100.0 µM,97% (active)
same,growth inhibition,[3]; at 1.2 µM,-2%
same,growth inhibition,[3]; at 3.7 µM,5%
same,growth inhibition,[3]; [15],1%
same,growth inhibition,[3]; at 11.0 µM,9%
same,growth inhibition,[3]; at 33.0 µM,26%
same,growth inhibition,[3]; [16],38%
same,growth inhibition,[3]; at 50.0 µM,88.8% (active)
same,growth inhibition,[3]; at 100.0 µM,97% (active)
same,growth inhibition,[4]; at 1.2 µM,-17%
same,growth inhibition,[4]; at 3.7 µM,-40%
same,growth inhibition,[4]; [15],-2%
same,growth inhibition,[4]; at 11.0 µM,-40%
same,growth inhibition,[4]; at 33.0 µM,-31%
same,growth inhibition,[4]; [16],22%
same,growth inhibition,[4]; at 50.0 µM,75.7% (active)
same,growth inhibition,[4]; at 100.0 µM,98% (active)
same,growth inhibition,[5]; at 1.2 µM,-19%
same,growth inhibition,[5]; at 3.7 µM,-13%
same,growth inhibition,[5]; at 11.0 µM,-22%
same,growth inhibition,[5]; at 33.0 µM,9%
same,growth inhibition,[5]; at 100.0 µM,97% (active)
same,growth inhibition,[6]; [15],7%
same,growth inhibition,[6]; [16],4%
same,growth inhibition,[6]; at 50.0 µM,83.2% (active)
same,growth inhibition,[7]; at 1.2 µM,16%
same,growth inhibition,[7]; at 3.7 µM,29%
same,growth inhibition,[7]; at 11.0 µM,19%
same,growth inhibition,[7]; at 33.0 µM,36%
same,growth inhibition,[7]; at 100.0 µM,98% (active)
same,growth inhibition,[8]; [15],19%
same,growth inhibition,[8]; [16],-48%
same,growth inhibition,[8]; at 50.0 µM,64.3%
same,growth inhibition,[9]; at 1.2 µM,-32%
same,growth inhibition,[9]; at 3.7 µM,-35%
same,growth inhibition,[9]; [15],19%
same,growth inhibition,[9]; at 11.0 µM,-28%
same,growth inhibition,[9]; at 33.0 µM,-20%
same,growth inhibition,[9]; [16],0%
same,growth inhibition,[9]; at 50.0 µM,89% (active)
same,growth inhibition,[9]; at 100.0 µM,98% (active)
same,growth inhibition,[10]; at 1.2 µM,0%
same,growth inhibition,[10]; at 3.7 µM,15%
same,growth inhibition,[10]; at 11.0 µM,7%
same,growth inhibition,[10]; at 33.0 µM,-3%
same,growth inhibition,[10]; at 100.0 µM,98% (active)
same,growth inhibition,[11]; at 1.2 µM,-12%
same,growth inhibition,[11]; at 3.7 µM,-15%
same,growth inhibition,[11]; at 11.0 µM,-17%
same,growth inhibition,[11]; at 33.0 µM,-26%
same,growth inhibition,[11]; at 100.0 µM,97% (active)
same,growth inhibition,[12]; at 1.2 µM,14%
same,growth inhibition,[12]; at 3.7 µM,8%
same,growth inhibition,[12]; at 11.0 µM,12%
same,growth inhibition,[12]; at 33.0 µM,3%
same,growth inhibition,[12]; at 100.0 µM,98% (active)
same,growth inhibition,[13]; [15],-8%
same,growth inhibition,[13]; [16],80% (active)
same,growth inhibition,[13]; at 50.0 µM,-19.2%
same,growth inhibition,[14]; at 1.2 µM,0%
same,growth inhibition,[14]; at 3.7 µM,0%
same,growth inhibition,[14]; at 11.0 µM,3%
same,growth inhibition,[14]; at 33.0 µM,22%
same,growth inhibition,[14]; at 100.0 µM,98% (active)
Cc1c2ccncc2c(C)c2c1oc1ccccc12,growth inhibition,[1]; at 1.2 µM,52%
same,growth inhibition,[1]; at 3.7 µM,82% (active)
same,growth inhibition,[1]; at 11.0 µM,84% (active)
same,growth inhibition,[1]; at 33.0 µM,98% (active)
same,growth inhibition,[1]; at 100.0 µM,97% (active)
same,growth inhibition,[2]; at 1.2 µM,-1%
same,growth inhibition,[2]; at 3.7 µM,6%
same,growth inhibition,[2]; at 11.0 µM,10%
same,growth inhibition,[2]; at 33.0 µM,61%
same,growth inhibition,[2]; at 100.0 µM,98% (active)
same,growth inhibition,[3]; at 1.2 µM,53%
same,growth inhibition,[3]; at 3.7 µM,87% (active)
same,growth inhibition,[3]; [15],92% (active)
same,growth inhibition,[3]; at 11.0 µM,94% (active)
same,growth inhibition,[3]; at 33.0 µM,97% (active)
same,growth inhibition,[3]; [16],88% (active)
same,growth inhibition,[3]; at 50.0 µM,39.2%
same,growth inhibition,[3]; at 100.0 µM,95% (active)
same,growth inhibition,[4]; at 1.2 µM,5%
same,growth inhibition,[4]; at 3.7 µM,13%
same,growth inhibition,[4]; [15],29%
same,growth inhibition,[4]; at 11.0 µM,17%
same,growth inhibition,[4]; at 33.0 µM,80% (active)
same,growth inhibition,[4]; [16],93% (active)
same,growth inhibition,[4]; at 50.0 µM,51%
same,growth inhibition,[4]; at 100.0 µM,98% (active)
same,growth inhibition,[5]; at 1.2 µM,5%
same,growth inhibition,[5]; at 3.7 µM,29%
same,growth inhibition,[5]; at 11.0 µM,48%
same,growth inhibition,[5]; at 33.0 µM,93% (active)
same,growth inhibition,[5]; at 100.0 µM,98% (active)
same,growth inhibition,[6]; [15],4%
same,growth inhibition,[6]; [16],93% (active)
same,growth inhibition,[6]; at 50.0 µM,44.8%
same,growth inhibition,[7]; at 1.2 µM,12%
same,growth inhibition,[7]; at 3.7 µM,30%
same,growth inhibition,[7]; at 11.0 µM,53%
same,growth inhibition,[7]; at 33.0 µM,89% (active)
same,growth inhibition,[7]; at 100.0 µM,97% (active)
same,growth inhibition,[8]; [15],31%
same,growth inhibition,[8]; [16],93% (active)
same,growth inhibition,[8]; at 50.0 µM,94.2% (active)
same,growth inhibition,[9]; at 1.2 µM,19%
same,growth inhibition,[9]; at 3.7 µM,24%
same,growth inhibition,[9]; [15],27%
same,growth inhibition,[9]; at 11.0 µM,40%
same,growth inhibition,[9]; at 33.0 µM,88% (active)
same,growth inhibition,[9]; [16],94% (active)
same,growth inhibition,[9]; at 50.0 µM,96.4% (active)
same,growth inhibition,[9]; at 100.0 µM,98% (active)
same,growth inhibition,[10]; at 1.2 µM,7%
same,growth inhibition,[10]; at 3.7 µM,17%
same,growth inhibition,[10]; at 11.0 µM,57%
same,growth inhibition,[10]; at 33.0 µM,94% (active)
same,growth inhibition,[10]; at 100.0 µM,98% (active)
same,growth inhibition,[11]; at 1.2 µM,1%
same,growth inhibition,[11]; at 3.7 µM,16%
same,growth inhibition,[11]; at 11.0 µM,8%
same,growth inhibition,[11]; at 33.0 µM,87% (active)
same,growth inhibition,[11]; at 100.0 µM,98% (active)
same,growth inhibition,[12]; at 1.2 µM,-5%
same,growth inhibition,[12]; at 3.7 µM,-6%
same,growth inhibition,[12]; at 11.0 µM,16%
same,growth inhibition,[12]; at 33.0 µM,93% (active)
same,growth inhibition,[12]; at 100.0 µM,95% (active)
same,growth inhibition,[13]; [15],64%
same,growth inhibition,[13]; [16],90% (active)
same,growth inhibition,[13]; at 50.0 µM,50.1%
same,growth inhibition,[14]; at 1.2 µM,-2%
same,growth inhibition,[14]; at 3.7 µM,32%
same,growth inhibition,[14]; at 11.0 µM,56%
same,growth inhibition,[14]; at 33.0 µM,95% (active)
same,growth inhibition,[14]; at 100.0 µM,98% (active)
